Structures are written as SMILES. Where “and” joins values, the source holds several entries; their conditions need not be identical. Equal values may be shown once. Inconclusive results are not listed. Calls of active or inactive are those of the source. The call rests on the fitted dose curve; in most records, active means well fitted curve in either direction with a large enough effect (not every such curve was filed as active); inconclusive means small, poorly fitted or top-dose-only effect, or another doubt; inactive means flat fitted curve, though single readings scatter.
On the % scale 0 is the no-effect control and ±100 the full control effect.

The experiment can be described thus: NFAT Signaling Pathway (AID 444).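 Further: carbachol stimulus at about its EC50 of 1 µM final.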 The following applies: Jurkat NFAT-bla M1, carbachol, beta-lactamase ratio, 5 h; at 38 µM (top of the series) unless noted. Summed up:
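Jurkat cells carrying an NFAT-driven β-lactamase reporter and co-transfected muscarinic M1 receptor were treated with compound plus carbachol (1 uM final, an EC50 level) for 5 h at 37 °C. CCF4 loading followed for 1 h at RT; 460/530 nm ratio gave %activity.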
In the case of `O=C(O)C1=CC(=C(c2ccc(O)c(C(=O)O)c2)c2ccc(O)c(C(=O)O)c2)C=CC1=O`, the activity change, negative = inhibition is 1.98% (inactive).
The value for `C=CCn1c(=O)c2c(nc(-c3ccc(S(=O)(=O)O)cc3)n2C)n(C)c1=O` was -1.07% (inactive).
Next, `O=C1Nc2ccc(I)cc2/C1=C/c1cc(Br)c(O)c(Br)c1`: -120% (active); `CCn1c(=O)[nH]c2cc(Cl)c(Cl)cc21`: -27.1% (inactive).
The value for `NC(=O)CNCCC(c1ccccc1)c1ccccc1` was 1.39% (inactive); that for `Fc1ccc(CN(C2=NCCN2)c2c(Cl)cccc2Cl)cc1` was -21.2% (inactive).
On to `CCSC(=N)N`, for which the activity change, negative = inhibition is 1.19% (inactive).
The value for `O=c1[nH]c(=O)c2nc3ccccc3nc2[nH]1` was 0.27% (inactive); that for `CCN1C(=O)C=CC1=O` was 4.62% (inactive); that for `CC(C)(C)c1cc(/C=C(\C#N)C(N)=S)cc(C(C)(C)C)c1O` was -95.5% (active).
As for `COc1cc(/C=C(\C#N)C(=O)c2ccc(O)c(O)c2)cc(I)c1O`, the activity change, negative = inhibition is 8.66% (inactive).
The value for `OC1(c2ccc(Cl)cc2)CCN(Cc2c[nH]c3ccccc23)CC1` was 8.51% (inactive); that for `O=C(O)/C(=C/c1c(C(=O)O)[nH]c2cc(Cl)cc(Cl)c12)c1ccccc1` was -3.51% (inactive); that for `CC(=O)NCCc1c[nH]c2ccc(O)cc12` was 7.32% (inactive).
Regarding `[Li+]`, the activity change, negative = inhibition was 1.3% (inactive).
Next, `O=c1[nH]ccc2c(O)cccc12`: -6.89% (inactive); `Nc1ccc(N2C(=O)c3ccccc3C2=O)c(Cl)c1`: 7.18% (inactive); `COc1cc2c(CCNC(C)=O)c[nH]c2cc1O`: 3.14% (inactive).
The value for `N#Cc1cc2nc(O)c(O)nc2cc1[N+](=O)[O-]` was 10.2% (inactive); that for `c1ccc2nc(C3=NCCN3)ccc2c1` was -13% (inactive); that for `CNCCNS(=O)(=O)c1cccc2cnccc12` was -11.3% (inactive).
`Cn1cc(C(=O)OCC2CCN(CCNS(C)(=O)=O)CC2)c2ccccc21`: the activity change, negative = inhibition was -2.1% (inactive).
The value for `NC(N)=NC(N)=Nc1cccc(Cl)c1` was 7.69% (inactive); that for `C[C@H](NC(=O)/C(C#N)=C/c1ccc(O)c(O)c1)c1ccccc1` was -20.6% (inactive) and -13.5% (inactive); that for `CN[C@H](CC(=O)O)C(=O)O` was 0.454% (inactive).
Next, `Nc1nc2ccc(Cl)cc2c2nc(-c3ccco3)nn12`: 19.6% (inactive); `NC(N)=[N+]1CCc2ccccc2C1`: 1.51% (inactive).
Next, `CC(=O)N[C@@H](Cc1c[nH]c2ccccc12)C(=O)OCc1cc(C(F)(F)F)cc(C(F)(F)F)c1`: 19.5% (inactive); `NOCC(=O)O`: -5.75% (inactive); `Nn1nnc2ccccc21`: 4.59% (inactive).
For the molecule `O=C(N[C@@H](Cc1ccccc1)C(=O)CCl)OCc1ccccc1`, the activity change, negative = inhibition was -11.8% (active).
Next, `CC[C@H](NC(=O)c1c(C)c(-c2ccccc2)nc2ccccc12)c1ccccc1`: 2.54% (inactive).

(Values after PubChem BioAssay (NCATS).)
